Consider five compounds from PubChem BioAssay.

The source made the active and inactive calls. Unless noted, how the calls were made is not given here.

Experiment [1] is described as follows: anti-His antibody binders, primary screen, artefact control for SMM control protein annotation, biochemical, small-molecule microarray, 635 nm fluorescence (AID 1128).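 Further: score merges feature fluorescence with signal-to-noise for each printed compound spot.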 To be noted: anti-His Alexa647 antibody binding, higher = more signal.
The subject of experiment [2] is Human papillomavirus type 1a E7 protein (residues 1-88). Briefly: HPV1a E7 small-molecule binders, primary screen, biochemical, small-molecule microarray, residues 1-88, 635 nm (AID 1129). To be noted: small-molecule microarray binding, fluorescence 635 nm; higher = more signal.
The target of experiment [3] is Focal adhesion kinase 1 (Homo sapiens) (UniProt Q05397). Briefly: small-molecule microarray binders of FAK, primary screen, biochemical, 635/667 nm fluorescence, BSA, DTT (AID 1130).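 Further: composite of spot emission at 667 nm and signal to noise over triplicate slides.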 The settings on record: PTK2 binding, 635 nm fluorescence, higher = more signal.
Chain of Focal adhesion kinase 1 (Homo sapiens) (Q05397 whole entry, looked up): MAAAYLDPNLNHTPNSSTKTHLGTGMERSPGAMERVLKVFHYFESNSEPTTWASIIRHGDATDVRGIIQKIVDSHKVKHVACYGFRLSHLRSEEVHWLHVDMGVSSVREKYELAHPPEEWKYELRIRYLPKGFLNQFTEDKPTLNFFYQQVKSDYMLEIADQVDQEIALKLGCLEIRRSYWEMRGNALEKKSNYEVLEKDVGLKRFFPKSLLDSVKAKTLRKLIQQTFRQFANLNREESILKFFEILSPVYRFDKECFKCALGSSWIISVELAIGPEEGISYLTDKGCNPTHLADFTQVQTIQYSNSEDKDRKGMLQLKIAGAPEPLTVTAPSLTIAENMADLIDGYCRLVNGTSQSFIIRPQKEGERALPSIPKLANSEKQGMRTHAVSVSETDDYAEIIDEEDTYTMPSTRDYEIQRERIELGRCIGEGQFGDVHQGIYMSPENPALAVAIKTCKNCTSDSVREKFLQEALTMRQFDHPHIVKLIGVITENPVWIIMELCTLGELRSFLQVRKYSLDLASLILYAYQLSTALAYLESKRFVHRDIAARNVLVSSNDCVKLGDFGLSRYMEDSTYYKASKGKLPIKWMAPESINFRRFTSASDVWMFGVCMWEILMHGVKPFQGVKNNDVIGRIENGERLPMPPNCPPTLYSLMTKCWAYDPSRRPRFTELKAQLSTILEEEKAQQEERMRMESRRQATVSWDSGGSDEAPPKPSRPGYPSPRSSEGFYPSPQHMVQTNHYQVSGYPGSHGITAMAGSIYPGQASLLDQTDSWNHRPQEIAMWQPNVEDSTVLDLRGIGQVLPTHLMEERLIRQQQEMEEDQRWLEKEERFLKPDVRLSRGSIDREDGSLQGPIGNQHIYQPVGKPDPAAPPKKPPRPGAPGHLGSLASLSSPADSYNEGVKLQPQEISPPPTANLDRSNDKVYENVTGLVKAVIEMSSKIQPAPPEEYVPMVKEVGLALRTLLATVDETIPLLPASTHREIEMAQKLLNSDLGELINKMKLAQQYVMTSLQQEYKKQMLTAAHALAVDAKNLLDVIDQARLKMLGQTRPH
Experiment [4] concerns Fibrinogen (Alexa647-labelled). In words: fibrinogen binders on compound microarrays, profiling panel, artefact control for SMM control-protein annotation, biochemical, small-molecule microarray, 635/667 nm fluorescence (AID 1131).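 Further: z-score merges 667 nm fluorescence with per-spot signal-to-noise over triplicate slides.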 The settings on record: fibrinogen-A647 binding fluorescence, higher = more signal.
The target of experiment [5] is Follistatin (Homo sapiens) (UniProt P19883). In words: follistatin binders on small-molecule microarrays, primary screen, biochemical, small-molecule microarray, 635/667 nm fluorescence (AID 1132). The settings on record: FST binding, 635 nm fluorescence, higher = more signal.
Chain of Follistatin (Homo sapiens) (P19883 whole entry, looked up): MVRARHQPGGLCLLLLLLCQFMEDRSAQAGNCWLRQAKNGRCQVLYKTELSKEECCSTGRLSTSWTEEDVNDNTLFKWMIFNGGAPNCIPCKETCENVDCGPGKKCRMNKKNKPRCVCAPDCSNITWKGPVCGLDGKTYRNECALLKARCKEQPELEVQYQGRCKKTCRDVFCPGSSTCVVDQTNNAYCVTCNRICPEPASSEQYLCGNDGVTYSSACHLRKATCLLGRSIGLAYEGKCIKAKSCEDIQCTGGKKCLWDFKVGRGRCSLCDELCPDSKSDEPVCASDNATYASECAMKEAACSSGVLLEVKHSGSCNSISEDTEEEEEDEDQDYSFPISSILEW
The target in experiment [6] is Fibroblast growth factor 2 (Homo sapiens) (UniProt P09038). In words: FGF2 binders on small-molecule microarrays, primary screen, biochemical, small-molecule microarray, 635/667 nm fluorescence (AID 1133). To be noted: small-molecule microarray binding, FGF2, fluorescence 635/667; higher = more signal.
Chain of Fibroblast growth factor 2 (Homo sapiens) (P09038 whole entry, looked up): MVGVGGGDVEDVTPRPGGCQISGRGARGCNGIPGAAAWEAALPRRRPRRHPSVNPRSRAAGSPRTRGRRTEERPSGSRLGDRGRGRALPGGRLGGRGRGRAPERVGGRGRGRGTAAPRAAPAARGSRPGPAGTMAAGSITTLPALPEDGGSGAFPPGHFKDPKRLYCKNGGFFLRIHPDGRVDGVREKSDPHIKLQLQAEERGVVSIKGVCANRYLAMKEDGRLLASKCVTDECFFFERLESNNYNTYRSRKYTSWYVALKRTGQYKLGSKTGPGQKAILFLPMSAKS
Experiment [7] can be described thus: mitochondrial membrane potential change in A549 cells, profiling panel, cell-based, JC-1 fluorescence, basal, 24 h, 100 nL (AID 1138).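 Further: A549 lung adenocarcinoma cells under basal conditions with no added stimulus; test concentration not given here.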 The settings on record: higher = more signal.
Experiment [8] concerns Lefty1. In words: Lefty1 binders on small-molecule microarrays, primary screen, biochemical, small-molecule microarray, 635/667 nm fluorescence (AID 1139). To be noted: small-molecule microarray binding, fluorescence 635/667; higher = more signal.
Experiment [9] has as its system wheat germ agglutinin (Triticum aestivum), Alexa647-labelled. In words: wheat germ agglutinin binders on compound microarrays, profiling panel, artefact control for SMM control-protein annotation, biochemical, small-molecule microarray, 635/667 nm fluorescence (AID 1140).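 Further: score merges 667 nm feature emission with signal to noise over triplicate slides.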 The settings on record: WGA-A647 binding, 635 nm fluorescence, higher = more signal.
The target of experiment [10] is Luciferin 4-monooxygenase (Photinus pyralis) (UniProt P08659). Briefly: firefly luciferase enzyme inhibitors, primary screen, biochemical, luminescence, purified enzyme, 2006 set (AID 1141).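 Further: cell-free assay with purified firefly luciferase at 100 ng per well in PBS; test concentration not given here.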 The settings on record: SteadyGlo luminescence, 30 min, higher = more signal, called active from +8 up or from −8 down.
Chain of Luciferin 4-monooxygenase (Photinus pyralis) (P08659 whole entry, looked up): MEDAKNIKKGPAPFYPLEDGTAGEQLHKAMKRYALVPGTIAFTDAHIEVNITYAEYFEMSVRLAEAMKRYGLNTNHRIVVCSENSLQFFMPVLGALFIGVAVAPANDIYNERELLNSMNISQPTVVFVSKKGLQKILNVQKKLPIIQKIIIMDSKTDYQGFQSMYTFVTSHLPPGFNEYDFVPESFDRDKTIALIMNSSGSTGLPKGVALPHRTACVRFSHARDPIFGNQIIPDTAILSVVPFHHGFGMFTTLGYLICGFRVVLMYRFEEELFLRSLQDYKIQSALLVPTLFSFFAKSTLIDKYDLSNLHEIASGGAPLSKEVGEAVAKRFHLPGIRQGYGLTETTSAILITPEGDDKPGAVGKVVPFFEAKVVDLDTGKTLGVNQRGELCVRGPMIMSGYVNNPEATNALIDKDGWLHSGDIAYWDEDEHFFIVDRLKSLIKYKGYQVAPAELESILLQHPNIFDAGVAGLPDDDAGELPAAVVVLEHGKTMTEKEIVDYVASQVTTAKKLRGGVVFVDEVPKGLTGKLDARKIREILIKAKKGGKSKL
The test system of experiment [11] is Wnt5a (protein binding on small-molecule microarray). Briefly: Wnt5a binders on small-molecule microarray, primary screen, biophysical, 635/667 nm fluorescence (AID 1142).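 Further: fluorescence read at 667 nm with signal to noise per printed feature.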 The settings on record: 635 nm fluorescence, higher = more signal.
Experiment [12] can be described thus: cell viability in Huh7 cells, primary screen, cytotoxicity control for HCV replication inhibitor project, CellTiter-Glo luminescence, basal, 48 h (AID 1143).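 Further: Huh7 hepatoma cells carrying a hepatitis C replication reporter with no stimulus; test concentration not given here.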 To be noted: Huh7 HCV replicon, higher = more signal, called active from +8 up or from −8 down. A general note: ATP-based viability assays read luminescence as a measure of living cells.
The nature of experiment [13]: P. aeruginosa biofilm formation inhibitors, primary screen, PAO1 strain, BacTiter-Glo luminescence, LB-PBS (AID 1144). The settings on record: 12 h, higher = more signal.
Experiment [14] is described as follows: CREB reporter modulators without forskolin, primary screen, cell-based, PC12, CRE-LacZ reporter, unstimulated (AID 1145). To be noted: no forskolin, luminescence, 4.5 h, higher = more signal, called active from +8 up or from −8 down.
Experiment [15] is described as follows: CREB reporter modulators under forskolin, primary screen, cell-based, PC12, CRE-LacZ reporter, forskolin-stimulated (AID 1146).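 Further: PC12 cells with 6xCRE LacZ reporter stimulated by forskolin 10 µM; beta-galactosidase reporter signal reflecting CREB driven transcription.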 To be noted: luminescence, 4.5 h, higher = more signal, called active from +8 up or from −8 down.
Experiment [16] deals with Streptavidin (Streptomyces avidinii) (UniProt P22629). In words: streptavidin binders on small-molecule microarray, primary screen, artefact control for SMM compound annotation, biophysical, 635/667 nm fluorescence (AID 1147).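 Further: signal reflects streptavidin binding to arrayed compounds as a control protein.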 To be noted: streptavidin binding, higher = more signal.
Chain of Streptavidin (Streptomyces avidinii) (P22629 whole entry, looked up): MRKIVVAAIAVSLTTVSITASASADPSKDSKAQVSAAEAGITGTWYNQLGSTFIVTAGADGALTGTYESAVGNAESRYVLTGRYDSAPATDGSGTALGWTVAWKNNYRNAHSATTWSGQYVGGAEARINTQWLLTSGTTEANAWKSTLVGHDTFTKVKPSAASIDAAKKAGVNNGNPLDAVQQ
Experiment [17] is described as follows: small-molecule binders of probe aInhba, primary screen, biochemical, small-molecule microarray, 635/667 nm fluorescence (AID 1148).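 Further: score merges 667nm spot fluorescence with signal-to-noise for antibody binding to printed compounds.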 The settings on record: higher = more signal.
Experiment [18] deals with Torsin-1A (Homo sapiens) (UniProt O14656). In words: torsin A binders from cell lysate, primary screen, small-molecule microarray, wild-type, 635/667 nm (AID 1149). To be noted: COS7 hTOR1A-WT lysate, 635 nm fluorescence, higher = more signal.
Chain of Torsin-1A (Homo sapiens) (O14656 whole entry, looked up): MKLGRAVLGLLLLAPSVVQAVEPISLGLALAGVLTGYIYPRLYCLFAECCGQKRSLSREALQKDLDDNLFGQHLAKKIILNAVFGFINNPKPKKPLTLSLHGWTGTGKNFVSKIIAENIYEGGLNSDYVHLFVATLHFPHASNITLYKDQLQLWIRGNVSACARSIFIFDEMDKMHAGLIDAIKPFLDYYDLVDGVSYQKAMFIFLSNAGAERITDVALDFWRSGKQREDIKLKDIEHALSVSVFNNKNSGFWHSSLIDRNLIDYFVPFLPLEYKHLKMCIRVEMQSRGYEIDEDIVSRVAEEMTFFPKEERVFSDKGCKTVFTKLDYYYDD
Experiment [19] shares this target. Briefly: small-molecule binders of mutant TOR1A in lysate, primary screen, cell lysate, small-molecule microarray, COS7 lysate, 635/667 nm fluorescence (AID 1150).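 Further: score pools 667 nm emission and signal to noise measuring lysate protein binding.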 The settings on record: COS7 hTOR1A mutant lysate, 635 nm fluorescence, higher = more signal.
Experiment [20] relates to Sonic hedgehog protein (Shh). Briefly: small-molecule binders of Shh protein, primary screen, biochemical, small-molecule microarray, 635/667 nm fluorescence (AID 1151).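 Further: Shh protein binding to compounds spotted on small-molecule microarray slides; score combines spot fluorescence intensity with signal-to-noise across triplicate slides.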 To be noted: small-molecule microarray binding, 635 nm fluorescence; higher = more signal.

Regarding `O=C(C1N=C(c2ccc(OCCCO)cc2)N(c2ccccc2)O1)N1CCOCC1` (stereo not given), the composite z-score was 0.548 in [1]; 1.2 in experiment [2]; 0.497 in [3]; 0.966 in experiment [4]; 1.22 in experiment [5]; 0.667 in [6]. Besides, the composite z-score in experiment [8] was 0.842; in experiment [9] it was 0.388; in [11], 0.427; in [16] it was 0.637; in experiment [17], 0.0947; in experiment [18], 0.652. Moreover, the composite z-score in experiment [19] is 0.219; in experiment [20] it was 0.476. Besides, the z-score was 0.211 in experiment [7]; -12 (active) in [10]; -3.19 (inactive) in experiment [12]; -0.59 (inactive) in [13]; 0.185 (inactive) in experiment [14]; -0.472 (inactive) in experiment [15].
Consider `COc1ccc(COC2OC[C@]3(C)[C@H]4C5=C(CN3C(=O)OC(C)(C)C)[C@H](C)C(CO)C(CO)C5CC[C@@H]24)cc1` (stereo not given in full), for which the composite z-score in [1] is 1.08; in [2], 1.19; in experiment [3], 0.649; in experiment [4] it was 0.968; in experiment [5] it was 0.535; in experiment [6], -1.03. For the same compound, the composite z-score in [8] is -0.209; in experiment [9], 0.831; in experiment [11], 0.0447; in [16] it was 1.25; in experiment [17], 0.483; in experiment [18], 1.32. Moreover, the figures for the composite z-score in experiment [19] and in [20] were 0.156 and 0.0407, respectively. Further, the z-score in [7] is 0.323; in experiment [10], 1.52 (inactive); in experiment [12] it was -0.422 (inactive); in experiment [13], 0.669 (inactive); in [14] it was 0.966 (inactive); in [15], 1.99 (inactive).
As to `COCCOC(=O)N1C(=O)[C@@]2(c3cc(C#CC4=CCCCC4)ccc31)[C@H](C(=O)N1CCc3cc(OC)c(OC)cc3C1)[C@H]1C(=O)O[C@H](c3ccccc3)[C@H](c3ccccc3)N1[C@@H]2c1ccc(OCCO)cc1`, the composite z-score in experiment [1] stood at 1.2; in experiment [2] it was 1.14; in experiment [3], 0.756; in experiment [4], 0.868; in experiment [5] it was 1.15; in experiment [6], 1.16. In addition, the composite z-score in [8] came out at 1.1; in experiment [9] it was 0.118; in [11], 0.538; in [16], 0.665; in experiment [17] it was 0.0649; in experiment [18], 0.304. Besides, the values for the composite z-score in experiment [19] and in experiment [20] were 0.295 and 1.38, respectively. Moreover, the z-score in experiment [7] was -1.21; in experiment [10] it was -1.09 (inactive); in experiment [12] it was -0.571 (inactive); in experiment [13], -0.259 (inactive); in experiment [14], -0.475 (inactive); in experiment [15], -0.381 (inactive).
`CC(C)(C)C(=O)N[C@@H](c1ccc(Cl)cc1)[C@]1(C)C[C@H]1C1CCCCC1`: the composite z-score in experiment [1] was 0.893; in [2], 1.21; in [3] it was 1.19; in [4], 1.02; in [5] it was 0.279; in [6] it was -0.386. In addition, the composite z-score is -0.775 in [8]; 0.537 in experiment [9]; 0.182 in [11]; 2.44 in experiment [16]; 0.634 in experiment [17]; 0.895 in [18]. Further, the figures for the composite z-score in [19] and in [20] were 1.18 and -0.546, respectively. Moreover, the z-score in experiment [7] is 2.63; in experiment [10], 0.542 (inactive); in [12], -2.95 (inactive); in experiment [13] it was -0.153 (inactive); in [14], 0.197 (inactive); in experiment [15] it was 0.456 (inactive).
As to `C=CC[C@]1(C(=O)NCCCOC)N=C(c2ccc(OCCCO)cc2)O[C@H]1c1ccccc1N=[N+]=[N-]`, the composite z-score was found to be 2.54 in experiment [1]; 1.22 in [2]; 0.143 in experiment [3]; 0.967 in experiment [4]; 1.26 in experiment [5]; 1.28 in experiment [6]. Moreover, the composite z-score is -0.397 in experiment [8]; 0.542 in [9]; 0.485 in [11]; 1.39 in [16]; 0.611 in [17]; 0.0108 in [18]. For the same compound, the composite z-score in [19] was 0.878; in experiment [20] it was -0.477. Also, the z-score in experiment [7] was 0.688; in experiment [10], -8.19 (active); in [12], -2.57 (inactive); in experiment [13] it was -0.742 (inactive); in experiment [14] it was 2.14 (inactive); in experiment [15] it was -1.5 (inactive).
